Source: PubChem
Shown are actives, neighbours in structure and some others; about 3.7% of the full set was active somewhere.
PfHsp90 set2: inhibits growth of yeast expressing Plasmodium falciparum Hsp90. S. cerevisiae expressing PfHsp90, BacTiter-Glo ATP, 48 h; yeast lacking PDR1 and PDR3 efflux regulators. inhibition, % at 9.4 µM. actives 0.32% (n = 310,000). AID 504621;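 active means every replicate shows inhibition above about 80%, whatever the replicate mean, limit read from the data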
NALP3 yeast inh: NALP3 inhibition in yeast; Yeast reconstituted NLRP3/ASC/caspase-1, beta-gal luminescence, 24 h; inhibition, % at 10 µM; actives 0.39% (n = 330,000);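 active means inhibition of 50% or more; inactive means inhibition below 50%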
tim23-1 inh: tim23-1 yeast growth inhibition. inhibition, % at 20 µM. actives 1.3% (n = 330,000). S. cerevisiae tim23-1 growth, BacTiter-Glo luminescence, 24 h. AID 463212;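 active means growth inhibition of the mutant yeast at or above 50%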;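 further: temperature-sensitive mutant grown at 25 °C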
tim10-1 inh: inhibits growth of tim10-1 mutant yeast | S. cerevisiae tim10-1 ts strain growth, BacTiter-Glo, 24 h | inhibition, % at 20 µM | actives 2.2% (n = 330,000) | AID 463190;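 active means inhibition of at least 40%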;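 further: mutant grown at 25 °C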
TIM10 inh: TIM10 yeast growth inhibition; S. cerevisiae TIM10 strain growth, BacTiter-Glo luminescence, 24 h; inhibition, % at 10 µM; actives 1.4% (n = 330,000);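 active means inhibition of 40% or more at the single tested concentration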;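 further: wild-type TIM10 isogenic control strain grown at permissive 25 °C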
tim23-1 confirm: confirmation of tim23-1 mutant yeast growth inhibitors; shares compounds with tim23-1 inh; S. cerevisiae tim23-1 growth, BacTiter-Glo luminescence, 24 h; inhibition, % at 20 µM; actives 83% (n = 4,400);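 active means inhibition above about 39% in either of two replicate wells at 20 µM, limit read from the data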;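 further: temperature-sensitive tim23-1 mutant grown at 25 °C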
Numbers stand for hits.

`COc1ccc(S(=O)(=O)N2CCN(C(=O)c3ccc4ccccc4n3)CC2)cc1` gave PfHsp90 set2 inactive, NALP3 yeast inh inactive, tim23-1 inh 58, tim10-1 inh inactive, TIM10 inh inactive and tim23-1 confirm 61.
O=C(/C=C/c1ccccc1)Oc1cccc2cccnc12 was read as PfHsp90 set2 inactive, NALP3 yeast inh inactive, tim23-1 inh 54, tim10-1 inh inactive, TIM10 inh inactive and tim23-1 confirm 43.
For Cc1cccc(NC(=O)c2ccc(S(=O)(=O)N3CCCCC3)cc2)n1 the results were PfHsp90 set2 inactive, NALP3 yeast inh inactive, tim23-1 inh inactive, tim10-1 inh inactive and TIM10 inh inactive.
Screening OC[C@@H]1[C@@H](c2ccc(F)cc2)C(c2cccc(Cl)c2)=NN1c1ccccc1 returned PfHsp90 set2 inactive, tim23-1 inh 53, tim10-1 inh inactive, TIM10 inh inactive and tim23-1 confirm inactive.
COc1ccc(CCNC(=S)Nc2ccc(C(C)C)cc2)cc1 was read as PfHsp90 set2 inactive, NALP3 yeast inh inactive, tim23-1 inh 51, tim10-1 inh inactive, TIM10 inh inactive and tim23-1 confirm inactive.
`COCCNC(=O)/C(C#N)=C/c1ccc(OCc2ccccc2)cc1` gave PfHsp90 set2 inactive, NALP3 yeast inh inactive, tim23-1 inh 55, tim10-1 inh inactive, TIM10 inh inactive and tim23-1 confirm 53.
For O=c1cc(CSc2ccc(S(=O)(=O)N3CCCCC3)cn2)nc2sccn12 the results were PfHsp90 set2 inactive, NALP3 yeast inh inactive, tim23-1 inh 66, tim10-1 inh inactive, TIM10 inh inactive and tim23-1 confirm inactive.
Screening COc1ccc(COn2c(=O)c(C)[n+]([O-])c3ccccc32)cc1OC returned PfHsp90 set2 inactive, NALP3 yeast inh inactive, tim23-1 inh 89, tim10-1 inh inactive, TIM10 inh inactive and tim23-1 confirm inactive.
Screening CC(C)c1ccc(/C=N/Nc2ccc(C(=O)O)cc2)cc1 returned PfHsp90 set2 inactive, NALP3 yeast inh inactive, tim23-1 inh inactive, tim10-1 inh inactive and TIM10 inh inactive.
Screening COc1ccc2cc3cc(C(=O)N4CCCCC4C)oc3nc2c1 (stereo not drawn) returned PfHsp90 set2 inactive, NALP3 yeast inh inactive, tim23-1 inh 50, tim10-1 inh inactive, TIM10 inh inactive and tim23-1 confirm 59.
Screening CSc1nc2nc3c(cc2c(=O)n1-c1ccccc1C)CCCC3 returned PfHsp90 set2 inactive, NALP3 yeast inh inactive, tim23-1 inh 55, tim10-1 inh inactive, TIM10 inh inactive and tim23-1 confirm 44.
For Cc1cc(-c2nnc(SCC(=O)Nc3ccc(F)c(F)c3)n2N)n[nH]1 the results were PfHsp90 set2 inactive, NALP3 yeast inh inactive, tim23-1 inh inactive, tim10-1 inh inactive and TIM10 inh inactive.
For Cc1ccc(C(=O)NCC(=O)NNC(=O)CN(C)S(=O)(=O)c2ccc(Cl)cc2)s1 the results were PfHsp90 set2 inactive, NALP3 yeast inh inactive, tim23-1 inh inactive, tim10-1 inh inactive and TIM10 inh inactive.
Screening O=C(CNc1cccc2ccccc12)N/N=C/c1ccc[nH]1 returned PfHsp90 set2 inactive, NALP3 yeast inh inactive, tim23-1 inh inactive, tim10-1 inh inactive and TIM10 inh inactive.
`COc1cccc(CNS(=O)(=O)c2ccccc2Br)c1OC` gave PfHsp90 set2 inactive.
Screening COc1ccc(CC(=O)Nc2ccc(-c3noc(-c4ccc(Cl)cc4)n3)cc2)cc1 returned PfHsp90 set2 inactive, NALP3 yeast inh inactive, tim23-1 inh inactive, tim10-1 inh inactive and TIM10 inh inactive.
Screening CCn1c(-c2ccccc2)csc1=Nc1ccc(O)cc1 returned PfHsp90 set2 inactive, NALP3 yeast inh inactive, tim23-1 inh 58, tim10-1 inh inactive, TIM10 inh inactive and tim23-1 confirm 39.
Cc1ccc(S(=O)(=O)N[C@@H](Cc2ccccc2)C(=O)CCl)cc1 was read as PfHsp90 set2 inactive, NALP3 yeast inh inactive, tim23-1 inh 69, tim10-1 inh inactive, TIM10 inh inactive and tim23-1 confirm 48.
`COC(=O)C1=NN(c2ccc(C)cc2)C2(S1)SC(C(C)=O)=C(C)N2c1ccccc1` (stereo not drawn) gave NALP3 yeast inh inactive, tim23-1 inh 51, tim10-1 inh inactive, TIM10 inh inactive and tim23-1 confirm 40.
For COc1ccc(-c2ccc(-c3nc4ccc(C)cn4c3NC3CCCCC3)cc2OC)cc1 the results were PfHsp90 set2 inactive, NALP3 yeast inh inactive, tim23-1 inh inactive, tim10-1 inh inactive and TIM10 inh inactive.
For CCN(CC)c1ccc(NC(=S)NC(=O)C2CCC2)cc1 the results were PfHsp90 set2 inactive, NALP3 yeast inh inactive, tim23-1 inh 58, tim10-1 inh inactive, TIM10 inh inactive and tim23-1 confirm inactive.
For Cc1ccc(O)c(C(=O)c2cnn(C(=O)Cc3csc(C)n3)c2)c1 the results were PfHsp90 set2 inactive, NALP3 yeast inh inactive, tim23-1 inh 59, tim10-1 inh inactive, TIM10 inh inactive and tim23-1 confirm 57.
Cn1c(C=O)c(-c2ccc3cc[nH]c3c2)c2ccccc21 was read as PfHsp90 set2 inactive, NALP3 yeast inh inactive, tim23-1 inh 64, tim10-1 inh inactive, TIM10 inh inactive and tim23-1 confirm 55.
For O=C(CNC(=O)c1ccco1)NNC(=O)c1cccc(Cl)c1 the results were PfHsp90 set2 inactive, NALP3 yeast inh inactive, tim23-1 inh inactive, tim10-1 inh inactive and TIM10 inh inactive.
Screening O=C(O)CCn1c(SCCOc2ccccc2)nc2ccccc21 returned PfHsp90 set2 inactive, NALP3 yeast inh inactive, tim23-1 inh inactive, tim10-1 inh inactive and TIM10 inh inactive.
`FC(F)(F)c1ccccc1/C=N/n1c(COc2ccccc2)n[nH]c1=S` gave PfHsp90 set2 inactive, NALP3 yeast inh inactive, tim23-1 inh 50, tim10-1 inh inactive, TIM10 inh inactive and tim23-1 confirm inactive.
`COc1cccc(CNC(=O)C2CCN(c3nnc(N4CCCC4=O)s3)CC2)c1` gave PfHsp90 set2 inactive, NALP3 yeast inh inactive, tim23-1 inh inactive, tim10-1 inh inactive and TIM10 inh inactive.
`Cc1ccc(NC(=O)c2cc(S(=O)(=O)N(C)C)ccc2N2CCCC2)cc1F` gave PfHsp90 set2 inactive, NALP3 yeast inh inactive, tim23-1 inh inactive, tim10-1 inh inactive and TIM10 inh inactive.
For CC(=O)OC[C@H]1O[C@@H](Oc2cc3ccc(=O)oc3cc2OC(C)=O)[C@H](OC(C)=O)[C@@H](OC(C)=O)[C@@H]1OC(C)=O the results were PfHsp90 set2 inactive.
For Nc1nc(OCC2CCCCC2)c2[nH]cnc2n1 the results were PfHsp90 set2 inactive, NALP3 yeast inh inactive, tim23-1 inh inactive, tim10-1 inh inactive and TIM10 inh inactive.
CC(NC(=O)C(=O)N/N=C\c1cccc([N+](=O)[O-])c1)c1ccccc1 (stereo not drawn) was read as PfHsp90 set2 inactive, NALP3 yeast inh inactive, tim23-1 inh inactive, tim10-1 inh inactive and TIM10 inh inactive.
For O=C(Nc1ccc(F)cc1)c1nc(S(=O)(=O)Cc2ccccc2)ncc1Cl the results were PfHsp90 set2 96, NALP3 yeast inh inactive, tim23-1 inh 61, tim10-1 inh inactive, TIM10 inh inactive and tim23-1 confirm inactive.
`O=[N+]([O-])c1cc(O)c2ncccc2c1` gave NALP3 yeast inh inactive, tim23-1 inh 67, tim10-1 inh inactive, TIM10 inh inactive and tim23-1 confirm 70.
